Data reported in PubChem BioAssay (NCI).
This is part of a sample that, as a whole, favours compounds with a hit. Of some 83,000 tested, about 20% had one in any assay.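 Percent growth is the endpoint: 0 to 100 indicates growth inhibition (40 means 60% inhibition), 0 means no net growth, and negative values indicate cell death.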 The source made the active and inactive calls. Rule for the calls: active = growth percent below 10; inactive = the rest.

System: HL-60(TB) leukemia
Assay: NCI-60 one-dose screen, 48 h (100 = growth as untreated, 0 = no growth, -100 = all killed)
Conditions: 10 µM unless noted

Row | SMILES | growth
1 | CC(C)c1ccc(S(=O)(=O)NC(=O)NC2CCCC2)cc1 | 90.8% (inactive)
2 | CCCCCCCCCCCC[n+]1ccc(CCCCCCCCC)cc1 | -53.3% (active)
3 | O=C(C(=O)N1CCCC1)c1cn(CCCn2cc(C(=O)C(=O)N3CCCC3)c3cc(Br)ccc32)c2ccc(Br)cc12 | 86.5% (inactive)
4 | C#CCOC(=O)Nc1ccccc1 | 99.7% (inactive)
5 | O=C(/C=C/C12c3ccccc3C(c3ccccc31)C1C(=O)NC(=O)C12)c1ccc(F)cc1 (configuration not stated) | -19.5% (active)
6 | O=C1Nc2c(C(=O)O)cccc2/C1=N/c1n[nH]c(=S)s1 | 79.7% (inactive)
7 | C=C1C(=O)O[C@H]2[C@H]1CC/C(COC(=O)NCCc1c[nH]c3ccc(Cl)cc13)=C\CC[C@@]1(C)O[C@@H]21 | -26.2% (active)
8 | CCN(CC)CCOc1nc2ccc(OC)cc2c2c1-c1ccc(OC)cc1C2=O | 19.2% (inactive)
9 | Cc1ccc(-c2nc(C#N)c(S(=O)(=O)n3nc(C)cc3N)o2)cc1 | 16.6% (inactive)
10 | CCN1C2=C(SC(=S)C1=C1SC(C(=O)OC)=C(C(=O)OC)S1)SC(=Nc1ccc(OC)cc1)C2=O | 26% (inactive)
11 | COc1nc2c(c(=O)[nH]1)C(c1ccc(Oc3ccnc4cc(Cl)ccc34)c(OC)c1)C=C(c1cc(OC)c(OC)c(OC)c1)N2 (configuration not stated) | 97.9% (inactive)
12 | C=C1C(=O)O[C@H]2[C@H]1CC/C(COC(=O)NCCc1c[nH]c3ccccc13)=C\CC[C@@]1(C)O[C@@H]21 | -46.2% (active)
13 | Cc1ccc(OC2=C(C#N)C(=N)N3C(=NN2)Sc2c(C)ccc(C)c23)cc1 | 109% (inactive)
14 | Nn1c(-c2ccc(Cl)cc2)nc2c(-c3ccc(Cl)cc3)nc3ccc(Cl)cc3c2c1=O | 43.4% (inactive)
15 | CCN1CCN(c2cc(C)nc(N(CCNc3ccnc4cc(Cl)ccc34)Cc3ccc4c(c3)OCO4)n2)CC1 | -61.8% (active)
16 | C=C(CNCCc1ccc(O)cc1)[C@@H]1CC[C@]2(CO)CC[C@]3(C)[C@H](CC[C@@H]4[C@@]5(C)CCC(N)C(C)(C)[C@@H]5CC[C@]43C)[C@@H]12 (some centres not stated) | -47% (active)
17 | c1ccc(Oc2c3ccccc3nc3ccccc23)cc1 | -16.4% (active)
18 | CN1CCCCC1CCN1c2ccccc2Sc2ccc(Cl)cc21 (configuration not stated) | 42.1% (inactive)
19 | O=c1c(F)cn(Cc2ccccc2CCl)c(=O)n1Cc1ccccc1CCl | -63.6% (active)

Row | SMILES | growth
20 | COC(=O)c1nc(-c2ccccc2)oc1S(=O)(=O)n1nc(-c2ccccc2)cc1N | 58.9% (inactive)
21 | N#C/C(=C\c1cn(Cc2ccccc2)c2ccccc12)C(=O)Nc1ncc(Cc2ccccc2Cl)s1 | 93.1% (inactive)
22 | COc1cc(/C=C2\CCCC3=C2NC(C)=NC3c2cc(OC)c(OC)c(OC)c2)cc(OC)c1OC (configuration not stated) | -4.1% (active)
23 | COc1ccc2oc(=O)cc(CN3C(=O)S/C(=C\c4ccc(Cl)cc4)C3=O)c2c1 | 89.5% (inactive)
24 | CC12O[C@H](C[C@@H](O)[C@H]1O)n1c3ccccc3c3c4c(c5c6ccccc6n2c5c31)C(=O)N(CCCN)C4=O | 4.62% (active)
25 | O=C(Nc1cccc(Br)c1)c1cc(=O)[nH]c2ccccc12 | 108% (inactive)
26 | CC(C)C[C@H](NC(=O)Cn1cccc(CNC(=O)c2ccccc2)c1=O)B(O)O | -51.3% (active)
27 | Cc1ccc(=O)n(-c2ccc(Br)cc2F)c1 | 106% (inactive)
28 | O=c1c2ccccc2c(=O)c2c1sc1c(=O)c3ccc(O)cc3c(=O)c12 | -30.6% (active)
29 | O=C1CSC(c2ccc(O)cc2)N1c1nnc(Cn2cnnc2)o1 (configuration not stated) | 59.1% (inactive)
30 | COc1cc(/C=C/c2cc(/C=C/c3ccc(O)c(OC)c3)n(C(=O)Nc3ccccc3Cl)n2)ccc1O | -24.3% (active)
31 | CCOC(=O)c1c(N)sc2cc(O)ccc12 | 94.1% (inactive)
32 | CC(=O)Oc1ccc(/C(=C(\C)c2ccc(Cl)cc2)c2ccc(OCCN3CCCCC3)cc2)cc1 | 27.4% (inactive)
33 | Cn1c(=O)[nH]c(=O)c2nc3c(nc21)-c1ccccc1C3=O | 101% (inactive)
34 | C=CC(C)(O)CCC1C(=C)CCC2C(C)(C)CCCC12C (configuration not stated) | 82.1% (inactive)
35 | CC(C)(C)c1cc(/C=N/NC(=O)c2ccccc2NC(=O)c2cccs2)c(O)c(C(C)(C)C)c1 | 14.1% (inactive)
36 | CCOC(=O)c1ccc(N=Cc2sc(=O)[nH]c2O)cc1 | 101% (inactive)
37 | CSc1nc2c(c(=O)[nH]1)N=C1c3ccccc3C(=O)C1C(c1ccc(F)cc1)N2 (configuration not stated) | 91.4% (inactive)
